Screens (PubChem)
An excerpt weighted towards active compounds, which were near 3.1% of everything screened.
ARNT TACC3 PPI: disruptors of human ARNT/TACC3 interaction | Q9Y6A5 | AlphaScreen His-ARNT PAS-B/GST-TACC3 binding, luminescence; TACC3 fragment carries E629A point mutation | inhibition, % at 9.99 µM | 390,000 compounds, 0.66% hits;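 active means mean inhibition of replicates at least 50% and at least half of replicates each reaching 50%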
HSF1 inh: HSF1 inhibition; 300,000 compounds, 0.77% hits; activity change, negative = inhibition, % at 7.5 µM (by protocol); NIH3T3-HGL HSE-luciferase, MG132-induced, luminescence 8 h; hits give low values;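 active means more than half of replicate wells show activity change below -50%, luminescence cut by over half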;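 further: luciferase reports HSF-1 transcriptional activity via heat shock element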
HSF-1 act: increases HSF-1 driven luciferase reporter signal; NIH3T3-HGL HSF-1 luciferase reporter, MG132, 8 h; 100% = twice DMSO control signal; 300,000 compounds, 1.7% hits; activation, % at 9 µM;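 active means mean replicate activation of at least 50% with a set share of replicates each reaching 50%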
HSP90 inh: HSP90 refolding inhibition in rabbit reticulocyte lysate | luciferase refolding luminescence, 3 h | inhibition, % at 5.6 µM | 290,000 compounds, 0.91% hits;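 active means inhibition above the screen-wide mean plus 3 SD, computed separately per campaign, cut at about 16% in these data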;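 further: inhibitors lower the luminescence because luciferase stays unfolded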
HIF activator: HIF pathway transcriptional activation | activation, % at 7.5 µM (by protocol) | U2OS HRE-luciferase reporter, luminescence; normalized: DMSO 0%, desferrioxamine 100% | AID 1910 | 300,000 compounds, 0.32% hits;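 active means mean activation of at least 10% of the iron chelator positive control signal, with at least half of replicates also reaching 10%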
Numbers stand for hits; n = inactive; x = no result shown.

SMILES	ARNT TACC3 PPI	HSF1 inh	HSF-1 act	HSP90 inh	HIF activator
Cc1ccc(CN=C2Nc3ccccc3CS2)cc1	n	n	61	n	n
Cc1cc(OC(C)C(=O)NC(Cc2c[nH]c3ccc(O)cc23)C(=O)O)c2c(C)c(C)c(=O)oc2c1 (configuration not stated)	n	n	n	n	n
C[C@H](CO)N1C[C@H](C)[C@@H](CN(C)C(=O)Nc2ccc3c(c2)OCO3)Oc2cc(C3=CCCC3)ccc2S1(=O)=O	n	x	x	x	x
FC(F)(F)c1ccc(-c2nc(=S)[nH][nH]2)cc1	n	n	n	n	96
C[C@H](CO)N1C[C@H](C)[C@H](CN(C)Cc2ccc(F)cc2)Oc2ncc(C#Cc3cccnc3)cc2C1=O	n	x	x	x	x
Cc1cc(Cl)c2oc(C(=O)N3CCN(c4cccc(C)n4)CC3)c(C)c2c1	n	n	73	n	n
Cc1cc(C(F)(F)F)c(C#N)c(SCC(=O)Nc2nc3ccccc3s2)n1	n	-73	n	30	n
COc1ccc(NS(=O)(=O)c2cccc(C(=O)N/N=C/c3c(F)c(F)c(F)c(F)c3F)c2)cc1	n	x	x	x	x
O=C(Nc1nnc2n1CCS2)c1ccco1	45	n	n	n	n
O=C1C(C=Nc2ccccc2)=C(O)c2ccccc21	n	n	54	17	n
COc1ccc(/C=N/Nc2cc(C)nc3ccc(Br)cc23)cc1	n	n	59	n	n
CSc1ncccc1C(=O)N1CCN(S(=O)(=O)c2cc(C)ccc2C)CC1	n	n	n	n	n
CN1C(=O)SC(Nc2ccccc2)C1=O (configuration not stated)	n	n	n	n	n
CC(=O)Oc1ccc2occ(C(=O)c3ccccc3)c2c1	x	n	63	x	n
CCCC(=O)Nc1ccc2c(c1)C(=O)N(C)[C@@H]1CC[C@@H](CC(=O)NCC(F)(F)F)O[C@H]1CO2	n	x	x	x	x
O=C(N[C@@H]1CC[C@@H](CCNC(=O)C2CCCC2)O[C@@H]1CO)c1ccncc1	n	x	x	x	x
C[C@@H]1CN([C@@H](C)CO)S(=O)(=O)c2ccc(-c3ccncc3)cc2O[C@H]1CN(C)S(=O)(=O)c1ccccc1F	n	x	x	x	x
COc1ccc(/C=C2\CC/C(=C\c3ccc(OC)c(OC)c3)C2=O)cc1OC	n	n	63	n	n
COc1ccccc1NC(=O)N(C)C[C@@H]1Oc2ncc(C#CCN(C)C)cc2C(=O)N([C@H](C)CO)C[C@@H]1C	n	x	x	x	x
Cc1cccc(NC(=O)c2cc3ccccc3o2)c1	n	n	76	n	n
COC(=O)c1ccccc1NC(=O)Nc1ccc(Br)cn1	n	n	n	n	n
CC(C)CC#Cc1ccc2c(c1)O[C@H](CN(C)Cc1ccc(C(=O)O)cc1)[C@@H](C)CN([C@H](C)CO)S2(=O)=O	n	x	x	x	x
COC(=O)c1ccc2c(=O)[nH]c(CSc3nc(-c4ccc(F)cc4)cs3)nc2c1	n	n	n	n	n
O=C1C(C=Nc2ccccc2O)=C(O)c2ccccc21	n	n	n	17	n
CN1[C@H](C(=O)NCCCN2CCOCC2)[C@@H](CO)[C@@H]2Cn3c(ccc(/C=C/c4ccccc4)c3=O)[C@@H]21	n	x	x	x	x
SMILES	ARNT TACC3 PPI	HSF1 inh	HSF-1 act	HSP90 inh	HIF activator
CCCOC(=O)c1ccc(Oc2cn[nH]c2-c2ccc(O)cc2O)cc1	n	n	52	n	n
O=C(Nc1nnc(-c2ccco2)o1)c1cccc(N2C(=O)CCC2=O)c1	49	n	n	n	n
Cc1cnc(NC(=O)c2nn(C)cc2[N+](=O)[O-])s1	x	n	150.1	n	n
CO[C@@H]1CN(C)C(=O)c2ccc(NC(C)=O)cc2OC[C@@H](C)N(C(=O)c2ccncc2)C[C@@H]1C	n	x	x	x	x
CCC(=O)N(C)C[C@@H]1Oc2cc(C#CC3CC3)ccc2S(=O)(=O)N([C@@H](C)CO)C[C@H]1C	n	x	x	x	x
O=C(/C=C/c1ccco1)Nc1nc(-c2ccc(F)c(F)c2)cs1	x	n	n	n	n
CC(C)(C)NC(=O)C1CC(=O)OC12CCOC(C)(C)C2 (configuration not stated)	n	-58	n	n	n
C[C@H](CO)N1C[C@H](C)[C@H](CN(C)C(=O)Nc2ccc3c(c2)OCO3)Oc2ccc(NC(=O)CCN3CCOCC3)cc2C1=O	n	x	x	x	x
CSc1nsc(SCC(=O)Nc2ccc3c(c2)OCCO3)n1	n	n	55	n	n
Cc1ccc(NC2=C(N3CCCCC3)C(=O)c3ccccc3C2=O)cc1	n	n	n	n	n
COc1ccc(N=C2C(=Nc3ccc(OC)cc3)N(c3ccccc3)C(=S)N2C(=O)c2ccc(Cl)cc2)cc1	n	n	n	n	n
O=C(Nc1ccc2c(c1)OCCO2)N1CCN(c2ccc(F)cc2)CC1	n	-58	n	n	n
C[C@@H]1CN([C@@H](C)CO)C(=O)c2cc(NS(=O)(=O)c3ccccc3)ccc2O[C@@H]1CN(C)CC1CCCCC1	n	x	x	x	x
O=C(O)CCCNC(=O)CCCNC(=O)C(c1ccccc1)c1ccccc1	n	-64	n	n	n
Cc1c(C(=O)N2CCCCC2)c(S(=O)(=O)NCCc2ccc(Cl)cc2)c(C)n1C	x	n	n	n	14
O=C(Nc1nc2ccccc2n1Cc1ccc(Cl)cc1)c1ccco1	n	n	n	n	n
COc1ccc(C(=O)/C=C/Nc2cc(C)on2)c(OC)c1	n	-58	n	n	n
C#CCOCCOCCOCCNc1nc(N2CCN(C(=O)C(Cc3cc4ccccc4[nH]3)n3cc(C(N)Cc4ccc(O)cc4)nn3)CC2)nc(N2CCN(C(=O)C(Cc3cc4ccccc4[nH]3)n3cc(C(N)Cc4ccc(O)cc4)nn3)CC2)n1 (configuration not stated)	x	n	n	23	n
COc1cccc(Nc2nc(N)c([N+](=O)[O-])c(NCc3ccccc3)n2)c1	n	n	70	n	n
Cc1nc(NC(=O)CSc2nnc(C3CC3)n2C)sc1C(=O)N(C)C	x	n	n	n	n
C[C@@H](NC(=O)C[C@@H]1CC[C@@H](NC(=O)Cc2ccccn2)[C@H](CO)O1)c1ccccc1	n	x	x	x	x
O=C(NCCc1ccccc1)C1COc2ccccc2O1 (configuration not stated)	n	n	n	n	n
Cc1ccc(S(=O)(=O)Cn2nnnc2CN(Cc2ccco2)CC2CCCO2)cc1 (configuration not stated)	n	n	58.9	n	n
CCC(=O)N(C)C[C@@H]1Oc2cc(-c3ccccc3F)ccc2S(=O)(=O)N([C@H](C)CO)C[C@@H]1C	n	x	x	x	x
COc1cc2[nH]c(=S)nc(NCCc3ccc(S(N)(=O)=O)cc3)c2cc1OC	70	n	n	n	n
SMILES	ARNT TACC3 PPI	HSF1 inh	HSF-1 act	HSP90 inh	HIF activator
O=C(CCC1CCCC1)N=C1SC2CS(=O)(=O)CC2N1c1ccccc1F (configuration not stated)	n	n	64	n	n
O=[N+]([O-])c1cnc(Nc2ccccc2)nc1Nc1ccccc1	n	n	n	n	n
Brc1ccc(-c2nn3c(-c4ccccn4)nnc3s2)o1	68	n	n	n	n
Clc1ccccc1CSc1nnc(-c2ccccn2)n1Cc1ccco1	x	n	120	n	n
Cn1c(=O)cc(C(=O)N/N=C/c2ccc(F)cc2)[nH]c1=O	n	n	n	n	12
N=c1c(C(=O)NCC2CCCO2)cc2c(=O)n3ccccc3nc2n1Cc1ccccc1 (configuration not stated)	n	n	n	n	n
CO[C@H]1CN(C)C(=O)c2ccc(NC(=O)Nc3cc(F)ccc3F)cc2OC[C@@H](C)NC[C@H]1C	n	x	x	x	x
